Assay results: PubChem BioAssay AID1508622 (National Center for Advancing Translational Sciences (NCATS), 2021)
Activity calls are given as the source filed them. A call without a number means that no potency is given here. Calls follow the shape of the dose curve; as a rule, active = well fitted activation curve with a large enough effect; inconclusive = small, poorly fitted or top-dose-only effect; inactive = no such curve, though single readings can be large or run the other way.
Potency is read from the fitted curve at half-maximal effect.

Assay: Confirmatory qHTS for Identification of Small Molecule Activators of Huntingtin-Antisense Promoter Activity
Conditions: HEK293 HTT-AS promoter firefly luciferase reporter, 24 h; series mostly up to 57.5 µM
Method in brief: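 Plated reporter HEK293 cells (24 h) received library compounds at up to 57.5 uM final or 50 uM PTC124, incubated 24 h at 37C; firefly luciferase luminescence was then recorded with Dual-Glo reagent.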
With `COc1ccc(C2=C(C)C(=O)N(Cc3ccc(C(=O)Nc4cccc(F)c4)cc3)S2(=O)=O)cc1` the Potency was “inactive”. With `O=C(NCC(c1ccc2c(c1)OCO2)N1CCN(c2ccccc2)CC1)c1ccc(F)c(F)c1` (centres undefined) the Potency was “inactive”. For `COc1ccccc1N1CCN(C(CNC(=O)C(=O)NCCc2ccccc2)c2cccnc2)CC1` (centres undefined), the Potency was “inactive”. With `CC(=O)Nc1cccc(NC(=O)Cc2csc(COc3cccc(C)c3)n2)c1` the Potency was “inactive”. With `CO[C@H]1C=CC=C(C)C(=O)NC2=CC(=O)C(NCCN(C)C)=C(C[C@@H](C)C[C@H](OC)[C@@H](O)[C@@H](C)C=C(C)[C@@H]1OC(N)=O)C2=O` the Potency was “inactive”. With `Cc1ccc(C(=O)Nc2ccc(S(=O)(=O)N(Cc3ccccc3)c3ccccc3)cc2)cc1` the Potency was “inactive”. With `COc1cc(CN(C(=O)c2ccc(OC(C)C)cc2)c2ccccn2)cc(OC)c1OC` the Potency was “inactive”. With `Cc1ccc(-c2nc3sc(CCNS(=O)(=O)c4cc(F)ccc4F)c(C)n3n2)cc1` the Potency was “inactive”. In the case of `CC=C1NC(=O)[C@H]2CSSCCC=C[C@H](CC(=O)N[C@H](C(C)C)C(=O)N2)OC(=O)[C@H](C(C)C)NC1=O`, the Potency is reported as “inactive”. In the case of `CSc1ccc(CCNC(=O)c2ccc(CS(=O)(=O)c3ccc(Br)cc3)o2)cc1`, the Potency is reported as “inactive”. With `Cc1cccc(NS(=O)(=O)c2ccc3c(c2)CCN3C(=O)C2CCC2)c1` the Potency was “inactive”. With `Cc1cccc(C(=O)Nc2nc(-c3nnn(-c4cc(F)ccc4F)c3C)ns2)c1` the Potency was “inactive”. In the case of `CCOc1cc(CNCCSc2nnnn2-c2ccccc2)cc(Cl)c1OC`, the Potency is reported as “inactive”. With `CCOC(=O)c1oc2c(c1C)-c1nn(Cc3ccc(Cl)cc3)cc1CC2` the Potency was “inactive”. In the case of `CN(C)Cc1ccc(-c2nc3cccc4c3n2CCNC4=O)cc1`, the Potency is reported as 30.1 µM (active). For `O=C(COCc1cc(-c2ccc3c(c2)OCO3)on1)N1CCN(c2cccc(C(F)(F)F)c2)CC1`, the Potency was “inactive”. In the case of `COc1ccc(Cl)cc1Nc1sc(C(=O)c2ccccc2)c(N)c1C(=O)Nc1ccccc1`, the Potency is reported as “inactive”. In the case of `CCc1ccc(NC(=O)c2ccc(F)c(S(=O)(=O)N3CCC4(CC3)OCCO4)c2)cc1`, the Potency is reported as “inactive”. In the case of `Cc1cc(OCC(=O)N2CCC(c3nc4ccccc4s3)CC2)ccc1Cl`, the Potency is reported as “inactive”. For `CC(C)(C)c1ccc(C(=O)Nc2ccc3c(c2)CCCN3C(=O)c2cccs2)cc1`, the Potency was “inactive”. For `Cc1ccc(Cl)cc1-n1ncc2c(Nc3cccc(C)c3C)ncnc21`, the Potency was “inactive”. For `COc1ccc(Cl)cc1NC(=O)CSc1nccn1-c1ccc(Cl)cc1`, the Potency was “inactive”. For `CCc1ccc(NC(=O)c2ccc(F)c(S(=O)(=O)N3CCC(C)CC3)c2)cc1`, the Potency was “inactive”. In the case of `COc1ccc(CCNC(=O)c2ccc3nc(Cc4ccccc4)oc3c2)cc1OC`, the Potency is reported as “inactive”. With `COc1ccc(-c2cc(C(=O)N3CCN(c4ccccc4OC)CC3)c3cc(C(C)C)ccc3n2)cc1` the Potency was “inactive”. For `COc1ccc(CCNC(=O)c2ccc3c(c2)CCN3S(=O)(=O)c2ccc(C)cc2)cc1`, the Potency was “inactive”. In the case of `COc1ccc(NC(=O)C(=O)c2cc(C)n(-c3ccc(C)cc3)c2C)cc1Cl`, the Potency is reported as “inactive”. With `COc1ccc2oc(=O)c(C(=O)NCCc3c(C)[nH]c4ccc(C)cc34)cc2c1` the Potency was “inactive”. For `Cc1ccc(C)c(NC(=O)Cn2c(-c3nonc3N)nc3ccccc32)c1`, the Potency was “inactive”. In the case of `CCOc1ccccc1NC(=O)c1ccc(F)c(S(=O)(=O)N2CCN(c3ccc(F)cc3)CC2)c1`, the Potency is reported as “inactive”. For `CCOc1ccc(S(=O)(=O)NCCc2sc3nc(-c4ccc(F)cc4)nn3c2C)cc1`, the Potency was “inactive”. For `Cc1cc(NC(=O)CN(C)S(=O)(=O)c2ccc3c(c2)CCC(=O)N3)ccc1Br`, the Potency was “inactive”. With `Cc1cc(C)c(S(=O)(=O)NCCc2sc3nc(-c4ccc(F)cc4)nn3c2C)c(C)c1` the Potency was “inactive”. In the case of `COc1ccc(NC(=O)Cn2c(=O)oc3cc(S(=O)(=O)N4CCCCCC4)ccc32)cc1OC`, the Potency is reported as “inactive”. For `CC(C)(C)OC(=O)N1CCC(c2c(C(=O)N3CCC(c4ccccc4)C3)cnn2-c2ccc(Cl)cc2)CC1` (centres undefined), the Potency was “inactive”. For `Cc1ccc(C)c(N2CCN(C(=O)c3nn(C)c4c3CS(=O)(=O)c3ccccc3-4)CC2)c1`, the Potency was “inactive”. For `Cc1ccc(C)c(N2CCN(S(=O)(=O)c3ccc(C(=O)N(C)C)s3)CC2)c1`, the Potency was “inactive”. With `Cc1cccc(CSc2cn(CC(=O)N3CCOCC3)c3ccccc23)c1` the Potency was 3.01 µM (active). For `O=C(CN1C(=O)C2(SCC(=O)N2c2cccc(Cl)c2)c2ccccc21)NCCc1ccccc1` (centres undefined), the Potency was “inactive”.
